In the supplement of paper PMC12297408 one finds gametocyte viability data, which are given here for 56 molecules.

For the assay, the system named is Plasmodium falciparum NF54/iGP1_RE9H ulg8 stage V gametocytes. Briefly: gametocyte viability (luciferase signal relative to DMSO control) (% of DMSO control); higher = less gametocytocidal activity, active = 50 or less. The note with it: exposure time: 72 h. Put shortly: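 Stage V gametocytes of the NF54/iGP1_RE9Hulg8 line (day 12; ~2.5% gametocytemia, 3% hematocrit), in medium containing 0.5% Albumax II, were dispensed into 96-well plates with compounds spotted in nanolitre volumes from 10 mM DMSO stocks, for final concentrations of 10 µM or 1 µM in a single well each. After 72 h at 37 °C, 90 µl from each well was combined with 10 µl D-luciferin (30 mg/ml), and luminescence was measured on an IVIS Lumina II. Viability was expressed against the mean of the DMSO vehicle wells on the same plate.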

Structures are written as SMILES. Counter-ions that a name gives are not always drawn. Hit rate of the full screen: of about 1,300 compounds, about 40 (3%) showed activity. What follows is part of a selection rich in actives, with near analogues and random picks from the rest. Unmarked numbers belong to inactive results.

Regarding `Cc1ncc(C[n+]2csc(CCO)c2C)c(N)n1` [Thiamine hydrochloride], the gametocyte viability reads like this: (concentration: 1 µM) 94; (concentration: 10 µM) 89.4.
On the same counts, the results for `C[N+]1(C)CCC(=C(c2ccccc2)c2ccccc2)CC1` [Diphemanil methylsulfate] are 87 and 83.
On the same counts, the results for `c1coc(CNc2ncnc3nc[nH]c23)c1` [6-Furfurylaminopurine] are 86.5 and 75.6.
On the same counts, the results for `COc1cc2nc(N3CCN(C(=O)C4CCCO4)CC3)nc(N)c2cc1OC` (configuration not stated) [Terazosin hydrochloride] are 96.5 and 92.6.
On to `Cn1nnc2c(C(N)=O)ncn2c1=O` [Temozolomide], for which the gametocyte viability reads like this: (concentration: 1 µM) 86.9; (concentration: 10 µM) 88.1.
For `N=C(N)NCc1cccc(I)c1` [Iobenguane sulfate], the gametocyte viability is, setting by setting: (concentration: 1 µM) 99.3; (concentration: 10 µM) 100.
On the same counts, the results for `Cc1ccc(C)c(OCCCC(C)(C)C(=O)O)c1` [Gemfibrozil] are 86.7 and 88.3.
On the same counts, the results for `CCN(CCCc1ccccc1)CCCc1ccccc1` [Alverine citrate salt] are 82.3 and 82.
The corresponding values for `C[C@]12CC[C@@H]3c4ccc(O)cc4CC[C@H]3[C@@H]1CC[C@@H]2O` [Estradiol-17 beta] are 69.7 and 41.9 (active).
With `Cc1c(F)c(N2CCNC(C)C2)cc2c1c(=O)c(C(=O)O)cn2C1CC1` (configuration not stated) [Grepafloxacin], the gametocyte viability (concentration: 1 µM) was 93.9 and the gametocyte viability (concentration: 10 µM) was 95.3.
On the same counts, the results for `CN(C)CCc1c[nH]c2ccc(C[C@H]3COC(=O)N3)cc12` [Zolmitriptan] are 83.8 and 81.7.
`Cc1cc(C(C)(C)C)c(O)c(C)c1CC1=NCCN1` [Oxymetazoline hydrochloride]: the gametocyte viability is 89.6 (concentration: 1 µM) and 90.7 (concentration: 10 µM).
The corresponding values for `CN1C(=O)OC(C)(C)C1=O` [Trimethadione] are 82.9 and 88.6.
Turning to `COc1cc2nc(N3CCN(C(=O)C4COc5ccccc5O4)CC3)nc(N)c2cc1OC` (configuration not stated) [Doxazosin mesylate], the gametocyte viability is 86.5 (concentration: 1 µM) and 63.2 (concentration: 10 µM).
With `CSc1ccc2c(c1)N(CCC1CCCCN1C)c1ccccc1S2` (configuration not stated) [Thioridazine hydrochloride], the gametocyte viability reads like this: (concentration: 1 µM) 87.7; (concentration: 10 µM) 30.1 (active).
For the molecule `Cc1ccccc1C(OCCN(C)C)c1ccccc1` (configuration not stated) [Orphenadrine hydrochloride], the gametocyte viability (concentration: 1 µM) was 84.4 and the gametocyte viability (concentration: 10 µM) was 87.5.
On the same counts, the results for `O=C1CC[C@@H](C(=O)N2CSC[C@H]2C(=O)O)N1` [Pidotimod] are 83.8 and 81.2.
In the case of `C[C@]12CC[C@@H]3c4ccc(O)cc4C[C@@H](CCCCCCCCC[S+]([O-])CCCC(F)(F)C(F)(F)F)[C@H]3[C@@H]1CC[C@@H]2O` (stereo partly drawn) [Fulvestrant], the gametocyte viability reads like this: (concentration: 1 µM) 90.3; (concentration: 10 µM) 84.7.
The corresponding values for `CCC(=O)OCC(=O)[C@@]1(OC(=O)CC)[C@H](C)C[C@H]2[C@H]3[C@H]([C@@H](O)C[C@@]21C)[C@@]1(C)C=CC(=O)C=C1C[C@H]3Cl` [Alclometasone dipropionate] are 83.6 and 78.3.
Consider `Cc1ccc(S(=O)(=O)NC(=O)NN2CC3CCCC3C2)cc1` (configuration not stated) [Gliclazide], for which the gametocyte viability is 91.8 (concentration: 1 µM) and 88.7 (concentration: 10 µM).
On the same counts, the results for `CCCCC(O)c1ccccc1` (configuration not stated) [Fenipentol] are 82 and 82.9.
On the same counts, the results for `CCOC(=O)N1CCC(=C2c3ccc(Cl)cc3CCc3cccnc32)CC1` [Loratadine] are 86 and 87.7.
On the same counts, the results for `CCC(=O)[C@@]1(C)[C@H](C)C[C@H]2[C@@H]3CCC4=CC(=O)C=C[C@]4(C)[C@H]3[C@@H](O)C[C@@]21C` [Rimexolone] are 89.4 and 85.3.
Turning to `O=C1c2c(O)cccc2Cc2cccc(O)c21` [Anthralin], the gametocyte viability was 89.3 (concentration: 1 µM) and 86.9 (concentration: 10 µM).
Consider `C[C@]12CC[C@@H]3c4ccc(O)cc4CC[C@H]3[C@@H]1C[C@@H](O)[C@@H]2O` [Estriol], for which the gametocyte viability runs as follows: (concentration: 1 µM) 94.6; (concentration: 10 µM) 92.2.
As for `Nc1ccc(/N=N/c2ccccc2)c(N)n1` [Phenazopyridine hydrochloride], the gametocyte viability was 88.3 (concentration: 1 µM) and 48.1 (active) (concentration: 10 µM).
On to `Clc1ccccc1CN1CCc2sccc2C1` [Ticlopidine hydrochloride], for which the gametocyte viability reads like this: (concentration: 1 µM) 96; (concentration: 10 µM) 93.2.
The corresponding values for `COc1ccccc1N1CCN(CCCCNC(=O)c2ccc3ccccc3c2)CC1` are 82.8 and 73.7.
The corresponding values for `COCCCOc1ccnc(C[S+]([O-])c2nc3ccccc3[nH]2)c1C` (configuration not stated) [Rabeprazole Sodium salt] are 83.8 and 80.3.
The corresponding values for `O=C1Cc2cc(CCN3CCN(c4nsc5ccccc45)CC3)c(Cl)cc2N1` [Ziprasidone  Hydrochloride] are 82.9 and 71.6.
Consider `CO[C@@]1(NC(=O)Cc2cccs2)C(=O)N2C(C(=O)O)=C(COC(N)=O)CS[C@@H]21` [Cefoxitin sodium salt], for which the gametocyte viability is, setting by setting: (concentration: 1 µM) 85.9; (concentration: 10 µM) 81.1.
On the same counts, the results for `CCOC(=O)[C@H](CCc1ccccc1)N[C@@H](C)C(=O)N1Cc2ccccc2C[C@H]1C(=O)O` [Quinapril HCl] are 98.4 and 98.4.
The corresponding values for `CCOC(=O)C1=C(C)NC(C)=C(C(=O)OCC)C1c1ccccc1/C=C/C(=O)OC(C)(C)C` [Lacidipine] are 97.1 and 96.5.
Take `CCCCC(=O)N(Cc1ccc(-c2ccccc2-c2nnn[nH]2)cc1)[C@H](C(=O)O)C(C)C` [Valsartan]: the gametocyte viability is, setting by setting: (concentration: 1 µM) 81.5; (concentration: 10 µM) 81.
On the same counts, the results for `Cc1c(C)c2c(c(C)c1O)CCC(C)(C(=O)O)O2` (stereo not drawn) [Trolox] are 88.2 and 87.5.
The corresponding values for `CCC(C)(C)c1ccc(CC(C)CN2C[C@@H](C)O[C@@H](C)C2)cc1` (some centres not stated) [Amorolfine hydrochloride] are 79.2 and 71.3.
The corresponding values for `CC(=O)O[C@H]1C[C@@H]2CC[C@@H]3[C@H](CC[C@@]4(C)[C@H]3C[C@H]([N+]3(C)CCCCC3)[C@@H]4OC(C)=O)[C@@]2(C)C[C@@H]1N1CCCCC1` [Vecuronium bromide] are 85.2 and 93.1.
As to `Nc1ccccc1S(N)(=O)=O` [2-Aminobenzenesulfonamide], the gametocyte viability (concentration: 1 µM) was 98 and the gametocyte viability (concentration: 10 µM) was 95.8.
On the same counts, the results for `CNC1(C)C2CCC(C2)C1(C)C` (configuration not stated) [Mecamylamine hydrochloride] are 93.8 and 94.3.
For the molecule `c1ccc(CNc2ncnc3nc[nH]c23)cc1` [Aminopurine, 6-benzyl], the gametocyte viability reads like this: (concentration: 1 µM) 69.7; (concentration: 10 µM) 43.9 (active).
Turning to `CCOC(=O)O[C@]1(C(=O)COC(=O)CC)CC[C@H]2[C@@H]3CCC4=CC(=O)C=C[C@]4(C)[C@H]3[C@@H](O)C[C@@]21C` [Prednicarbate], the gametocyte viability was 91.7 (concentration: 1 µM) and 90.6 (concentration: 10 µM).
`Cc1cc(C2CCCCC2)n(O)c(=O)c1` [Ciclopirox ethanolamine]: the gametocyte viability is, setting by setting: (concentration: 1 µM) 85.5; (concentration: 10 µM) 86.8.
Take `CCCC1C(=O)N2C(N(C)C)=Nc3ccc(C)cc3N2C1=O` (configuration not stated) [Azapropazone]: the gametocyte viability runs as follows: (concentration: 1 µM) 89.5; (concentration: 10 µM) 87.5.
As to `CC(C)(C)NC(=O)[C@@H]1CN(Cc2cccnc2)CCN1C[C@@H](O)C[C@@H](Cc1ccccc1)C(=O)N[C@H]1c2ccccc2C[C@H]1O` [Indinavir sulfate], the gametocyte viability was 67 (concentration: 1 µM) and 40 (active) (concentration: 10 µM).
On the same counts, the results for `N#Cc1cc(NC(=O)C(=O)O)c(Cl)c(NC(=O)C(=O)O)c1` [Lodoxamide] are 91.8 and 102.
Consider `NC(=O)N/N=C/c1ccc([N+](=O)[O-])o1` [Nitrofural], for which the gametocyte viability by setting is: (concentration: 1 µM) 90.1; (concentration: 10 µM) 89.1.
The corresponding values for `Cc1cc(N)c2ccccc2[n+]1CCCCCCCCCC[n+]1c(C)cc(N)c2ccccc21` [Dequalinium dichloride] are 83.5 and 36.1 (active).
The corresponding values for `CC(C)Nc1cccnc1N1CCN(C(=O)c2cc3cc(NS(C)(=O)=O)ccc3[nH]2)CC1` [Delavirdine] are 92.5 and 95.8.
As to `COc1cc(C(=O)N2CCOCC2)cc(OC)c1OC` [Trimetozine], the gametocyte viability was 81.7 (concentration: 1 µM) and 80.2 (concentration: 10 µM).
On the same counts, the results for `C=CC(N)CCC(=O)O` (configuration not stated) [Vigabatrin] are 84.9 and 90.6.
With `COc1ccccc1N1CCN(CCCNc2cc(=O)n(C)c(=O)n2C)CC1` [Urapidil hydrochloride], the gametocyte viability runs as follows: (concentration: 1 µM) 75.6; (concentration: 10 µM) 48.5 (active).
On the same counts, the results for `N=C(N)NC(=N)NCCc1ccccc1` [Phenformin hydrochloride] are 83.8 and 83.6.
On the same counts, the results for `COc1cccc2c1C(=O)c1c(O)c3c(c(O)c1C2=O)C[C@@](O)(C(C)=O)C[C@@H]3O[C@H]1C[C@H](N)[C@H](O)[C@H](C)O1` [Daunorubicin hydrochloride] are 69.8 and 7.37 (active).
On the same counts, the results for `CC(C(O)c1ccc(O)cc1)N1CCC(Cc2ccccc2)CC1` (configuration not stated) [Ifenprodil tartrate] are 81.9 and 79.7.
`NNc1nncc2ccccc12` [Hydralazine hydrochloride]: the gametocyte viability is 94.8 (concentration: 1 µM) and 12.8 (active) (concentration: 10 µM).
The corresponding values for `COc1cc(N)c(Cl)cc1C(=O)NC1CCN(CCCOc2ccc(F)cc2)CC1OC` (configuration not stated) [Cisapride] are 95.9 and 96.7.
